Assay [1] can be described thus: Nuclear factor erythroid 2-related factor 2/antioxidant responsive element (Nrf2/ARE) small molecule agonists: qHTS cell viability counter screen in human keratinocytes (AID 1919968; active = well fitted cell-killing curve with a large enough effect in the repeat runs; also: nearly all actives have a fitted effect of over 55% in size; also: potency is read from the fitted curve at half-maximal effect). In outline: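 CellTiter-Fluor fluorescence, read 1 h after reagent, gave viability in the same wells as the ARE-luciferase assay. KeratinoSens cells (1,500/well) had 23 h compound exposure at 37 C/5% CO2 following 5 h plating.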
On the technique in general: Quantitative high-throughput screening tests each substance at several concentrations.

Assay [2] in a line: Nuclear factor erythroid 2-related factor 2/antioxidant responsive element (Nrf2/ARE) small molecule agonists: luciferase reporter gene qHTS assay in human keratinocytes (AID 1919969). Also: nearly all actives have a fitted effect of over 35% in size. Also: potency is read from the fitted curve at half-maximal effect. A general note: In a reporter assay the amount or activity of a reporter protein is the signal.
A short description of assay [3]: G protein-coupled receptor (GPCR) small molecule agonists, calcium flux assay: HEK293 wild type cell line counter screen (AID 1920065). Put shortly:
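Calcium flux counter screen: compound added in agonist mode at 15 concentrations in triplicate to dye-loaded parental HEK293 cells. Fluorescence (480/540) read kinetically for 3 min; ATP served as positive control.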
In general terms: Calcium flux is commonly read through the fluorescence of an indicator in the cells.

Assay [4] can be described thus: p53 small molecule agonists, cell-based qHTS assay with human liver microsomes (AID 1963577).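 Also: p53 response element beta-lactamase reporter cells with liver microsomes plus NADPH.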 In outline:
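Reporter activation was measured by LiveBLAzer fluorescence intensity in p53RE-bla cells, which had been exposed to compounds for 16 h at 37 C alongside 0.5 mg/mL human liver microsomes and 0.5 mg/mL NADPH (final concentrations).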

The nature of assay [5]: p53 small molecule agonists, cell-based qHTS assay with rat liver microsomes (AID 1963578). In outline: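 Compound in DMSO added to p53RE-bla cells 5 h post-plating; rat microsomes/NADPH 0.5 mg/mL final; 16 h, 37 C; LiveBLAzer 2 h RT.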
Assay [6] is described as follows: p53 small molecule agonists, cell-based qHTS assay with human liver microsomes: qHTS cell viability counter screen (AID 1963579). Also: nearly all actives have a fitted effect of over 45% in size. Also: potency is read from the fitted curve at half-maximal effect. In outline:
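HLM-supplemented (0.5 mg/mL final) and NADPH-supplemented (0.5 mg/mL final) p53RE-bla cultures, 4,000 cells per well, were dosed with compounds in DMSO for 16 h at 37 C; luminescent ATP detection (CellTiter-Glo, 30 min, room temperature) quantified surviving cells.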

Assay [7] is described as follows: p53 small molecule agonists, cell-based qHTS assay with rat liver microsomes: qHTS cell viability counter screen (AID 1963580). Also: nearly all actives have a fitted effect of over 45% in size. In outline: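 Cytotoxicity counter screen: intracellular ATP measured by CellTiter-Glo luminescence in the same wells as the beta-lactamase reporter read, on HCT-116 p53RE-bla cells exposed 16 h at 37 C to compounds with rat liver microsomes and NADPH, each 0.5 mg/mL final.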

In assay [8] the target is 5-hydroxytryptamine receptor 2A (Homo sapiens) (UniProt P28223). Nature of the assay: 5-hydroxytryptamine receptor 2A (HTR2A) small molecule antagonists, cell-based qHTS assay (AID 1963586). Also: nearly all actives have a fitted effect of over 45% in size. In outline:
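CHO cells stably expressing human HTR2A were plated for 18 h at 37 C, then loaded with calcium dye for 1 h. Compounds were preincubated 5 min at room temperature before DOI (4 nM solution) was added. Kinetic fluorescence was read for 3 min.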

The target is the same in assay [9]. Kind of assay: 5-hydroxytryptamine receptor 2A (HTR2A) small molecule agonists, cell-based qHTS assay (AID 1963587). Also: nearly all actives have a fitted effect of over 30% in size. Put shortly:
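CHO cells stably expressing human HTR2A, plated 18 h, loaded with calcium dye 1 h at 37 C. Agonist mode: compounds added and intracellular calcium fluorescence recorded kinetically for 2 min at 1 sec intervals.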

The target in assay [10] is Muscarinic acetylcholine receptor M1 (Homo sapiens) (UniProt P11229). Nature of the assay: Cholinergic receptor muscarinic 1 (CHRM1) small molecule antagonists, cell-based qHTS assay (AID 1963588). Also: nearly all actives have a fitted effect of over 40% in size. In outline: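 Compounds were tested at 15 concentrations in three independent runs. Dye-loaded CHRM1-CHO cells were exposed 5 min at room temperature before stimulation by acetylcholine added at 50nM. Intracellular calcium was read kinetically on FDSS for 3 min.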
Sequence of Muscarinic acetylcholine receptor M1 (Homo sapiens) (P11229 whole entry, looked up): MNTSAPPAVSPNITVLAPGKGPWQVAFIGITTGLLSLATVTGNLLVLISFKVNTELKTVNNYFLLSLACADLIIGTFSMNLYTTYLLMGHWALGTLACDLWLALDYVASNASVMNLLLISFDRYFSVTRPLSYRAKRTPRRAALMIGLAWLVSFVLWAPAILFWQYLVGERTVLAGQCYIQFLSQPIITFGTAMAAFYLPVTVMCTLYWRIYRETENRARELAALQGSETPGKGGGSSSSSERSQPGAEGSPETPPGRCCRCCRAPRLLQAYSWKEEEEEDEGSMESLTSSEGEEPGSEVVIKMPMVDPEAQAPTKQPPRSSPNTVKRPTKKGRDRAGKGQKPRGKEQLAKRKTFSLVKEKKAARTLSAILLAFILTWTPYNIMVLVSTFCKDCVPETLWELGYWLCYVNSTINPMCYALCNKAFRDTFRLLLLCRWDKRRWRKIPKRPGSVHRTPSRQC

For assay [11] the target is unchanged. Nature of the assay: Cholinergic receptor muscarinic 1 (CHRM1) small molecule agonists, cell-based qHTS assay (AID 1963589). Also: nearly all actives have a fitted effect of over 35% in size. In outline: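 Agonist-mode calcium-flux screen: compounds at 15 concentrations, three independent runs, were pin-transferred onto dye-loaded human CHRM1-CHO cells. Fluorescence was then recorded kinetically every second over minutes.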

Assay [12] can be described thus: cAMP Responsive Elements (CRE) small molecule agonists, cell-based qHTS assay (AID 1963590). Put shortly: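 Agonist mode: compound added to CRE-bla HEK 293T cells (2,000/well, 18 h after plating) for 3 h at 37 C/5% CO2. Reporter activity detected via FRET beta-lactamase substrate, 2 h room-temperature loading.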
Assay [13] is described as follows: cAMP Responsive Elements (CRE) small molecule antagonists, cell-based qHTS assay (AID 1963591; active = well fitted inhibition curve with a large enough effect in the signal ratio in the repeat runs, not every such curve was filed as active; the % refers to the signal ratio). Put shortly:
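Antagonist mode: compounds are added alongside the adenylyl cyclase activator NKH477 (0.25 uM final) to CRE-bla HEK293T cells for 3 h. LiveBLAzer FRET substrate, 2 h at room temperature, reports bla expression.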

The target in assay [14] is Beta-2 adrenergic receptor (Homo sapiens) (UniProt P07550). Nature of the assay: Adrenergic beta2 receptor (ADRB2) small molecule antagonists, cell-based qHTS assay (AID 1963592). Also: series mostly up to about 92 µM; nearly all actives have a fitted effect of over 50% in size. Put shortly:
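Assay format: CHO-ADRB2 cells, 18-20hr seeding at 37C/5% CO2, then compound plus 1nM isoproterenol agonist mix for 0.5hr RT. Homogeneous time-resolved fluorescence cAMP detection after 1hr, expressed as 665/615 nm ratio.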

The target of assay [15] is D(2) dopamine receptor (Homo sapiens) (UniProt P14416). Kind of assay: Dopamine D2 receptor (DRD2) small molecule agonists, cell-based qHTS assay (AID 1963594). Also: nearly all actives have a fitted effect of over 35% in size. Put shortly: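 HEK293 cells stably expressing human DRD2, pre-treated with PDE inhibitor Ro20-1724 (0.1 mM final) and compound 10 min at room temperature, then stimulated with NKH477 (200nM […]) for 30 min. cAMP read by HTRF (665/620 nm).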
Sequence of D(2) dopamine receptor (Homo sapiens) (P14416 whole entry, looked up): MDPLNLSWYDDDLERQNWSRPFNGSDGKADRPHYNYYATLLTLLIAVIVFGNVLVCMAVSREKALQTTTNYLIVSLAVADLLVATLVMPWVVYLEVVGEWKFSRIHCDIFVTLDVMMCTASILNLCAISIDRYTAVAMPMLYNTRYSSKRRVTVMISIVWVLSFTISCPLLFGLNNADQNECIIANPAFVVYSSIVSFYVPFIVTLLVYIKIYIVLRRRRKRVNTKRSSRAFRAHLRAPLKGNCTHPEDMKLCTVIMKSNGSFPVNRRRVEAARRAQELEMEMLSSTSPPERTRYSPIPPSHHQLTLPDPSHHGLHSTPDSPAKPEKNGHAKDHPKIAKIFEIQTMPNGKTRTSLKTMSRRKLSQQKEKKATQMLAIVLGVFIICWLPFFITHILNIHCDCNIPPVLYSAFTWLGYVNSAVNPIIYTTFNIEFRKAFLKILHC

The target is the same in assay [16]. Kind of assay: Dopamine D2 receptor (DRD2) small molecule antagonists, cell-based qHTS assay (AID 1963595; active = well fitted inhibition curve with a large enough effect in the signal ratio in the repeat runs, with a control signal flat; the % refers to the signal ratio). In outline: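 Antagonist mode in DRD2-HEK293 cells: after compound addition with 0.1 mM Ro20-1724, cells received quinpirole (12 nM) and NKH477 (200 nM) for 30 min at room temperature; HTRF cAMP read after 1 h detection.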
Assay [17] in a line: p53 small molecule agonists, cell-based qHTS assay: qHTS cell viability counter screen (AID 1963581). Also: nearly all actives have a fitted effect of over 45% in size. Also: potency is read from the fitted curve at half-maximal effect. In outline:
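Counter screen read by CellTiter-Glo luminescence (ATP content, 30 min at room temperature), run in the same wells as the beta-lactamase reporter read. HCT-116 p53RE-bla cells saw compounds for 16 h at 37 C.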

Assay [18] in a line: p53 small molecule agonists, cell-based qHTS assay (AID 1963582; active = well fitted activation curve with a large enough effect in the signal ratio in the repeat runs, not every such curve was filed as active; the % refers to the signal ratio). Put shortly:
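Read-out is beta-lactamase FRET fluorescence after 2 h at room temperature with LiveBLAzer B/G substrate. p53 response element-bla cells were treated 16 h at 37 C with compounds in DMSO, added 5 h after seeding.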

For assay [19], the target named is Beta-2 adrenergic receptor (Homo sapiens) (UniProt P07550). Kind of assay: Adrenergic beta2 receptor (ADRB2) small molecule agonists, cell-based qHTS assay (AID 1963593).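 Also: CHO cells stably overexpressing human ADRB2.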 Put shortly: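 CHO cells stably over-expressing ADRB2 were plated overnight at 37C, then dosed with compounds plus a stimulation mix containing 100uM IBMX and 25uM Ro-20-1724 for 0.5hr at room temperature. cAMP was measured by HTRF competition, 1hr.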
Sequence of Beta-2 adrenergic receptor (Homo sapiens) (P07550 whole entry, looked up): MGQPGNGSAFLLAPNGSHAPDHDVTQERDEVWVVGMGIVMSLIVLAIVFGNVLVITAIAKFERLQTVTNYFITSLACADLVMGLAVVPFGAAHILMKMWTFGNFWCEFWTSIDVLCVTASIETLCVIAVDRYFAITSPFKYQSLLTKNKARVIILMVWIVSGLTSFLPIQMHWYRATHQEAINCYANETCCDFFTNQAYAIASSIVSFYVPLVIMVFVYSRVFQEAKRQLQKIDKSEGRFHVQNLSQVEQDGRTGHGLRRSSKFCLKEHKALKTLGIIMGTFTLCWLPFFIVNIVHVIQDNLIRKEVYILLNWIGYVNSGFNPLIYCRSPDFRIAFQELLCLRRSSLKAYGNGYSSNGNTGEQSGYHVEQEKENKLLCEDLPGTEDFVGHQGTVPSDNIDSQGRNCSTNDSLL

Values without a mark were called inactive. Results filed as inconclusive are left out. The source made the active and inactive calls. Unless noted, calls follow the shape of the full dose curve.

Sequence of 5-hydroxytryptamine receptor 2A (Homo sapiens) (P28223 whole entry, looked up): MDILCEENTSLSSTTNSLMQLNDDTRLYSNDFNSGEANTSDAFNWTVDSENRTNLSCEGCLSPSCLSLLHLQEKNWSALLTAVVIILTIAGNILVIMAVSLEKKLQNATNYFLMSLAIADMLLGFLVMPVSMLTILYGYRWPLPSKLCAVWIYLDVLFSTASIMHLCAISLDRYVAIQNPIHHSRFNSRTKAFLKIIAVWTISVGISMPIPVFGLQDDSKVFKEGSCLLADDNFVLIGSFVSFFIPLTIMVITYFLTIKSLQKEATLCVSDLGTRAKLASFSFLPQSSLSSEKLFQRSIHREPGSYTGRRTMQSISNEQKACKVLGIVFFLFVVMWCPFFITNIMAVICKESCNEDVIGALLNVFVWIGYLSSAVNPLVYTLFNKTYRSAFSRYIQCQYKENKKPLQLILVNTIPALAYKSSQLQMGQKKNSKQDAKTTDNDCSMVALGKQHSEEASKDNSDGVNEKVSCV

`COc1ccc(OC)c(C=O)c1`: the Potency result in assay [1], in [2], in [3], in [4], in [5] and in assay [6] was “inactive” each time. For the same molecule, the Potency result in assay [7], in [8], in [9], in assay [10], in assay [11] and in [12] was “inactive” each time. The Potency result in assay [13], in assay [14], in assay [15] and in [16] was “inactive” in each case.
`O=C(O)C(F)(F)C(F)(F)C(F)(F)C(F)(F)C(F)(F)F`: the Potency result in assay [1], in assay [2], in assay [3], in [4], in assay [5] and in [6] was “inactive” in each case. The Potency result in assay [7], in [17], in assay [18], in assay [8], in assay [9] and in assay [10] was “inactive” throughout. The Potency result in assay [11], in [12], in assay [13], in assay [14], in [19] and in assay [15] was “inactive” each time. Moreover, in assay [16], the Potency entry was “inactive”.
As to `O=C(NC(=O)c1cc(F)c(F)cc1Cl)Nc1cc(F)ccc1N1CCC(C(=O)O)CC1`, the Potency result in assay [1], in assay [2], in assay [3], in assay [4], in [5] and in assay [6] was “inactive” each time. Further, the Potency entry in [17], in [9], in assay [10], in assay [11], in assay [14] and in [19] was “inactive” throughout. Also, the Potency entry in [15] and in assay [16] was “inactive” in each case.
Take `CCO[C@H]1O[C@@H]2OC3(C)CC[C@H]4[C@H](C)CC[C@@H]([C@H]1C)[C@@]24OO3`: the Potency entry in assay [1], in [2], in assay [3], in assay [4], in assay [5] and in [6] was “inactive” in each case. The Potency entry in assay [7], in assay [17], in assay [18], in [8], in assay [10] and in assay [11] was “inactive” each time. Moreover, the Potency entry in assay [12], in assay [14], in assay [15] and in assay [16] was “inactive” each time.
For `O=C=Nc1ccc(Cl)cc1`, the Potency entry in assay [1], in assay [3], in assay [4], in assay [5], in assay [7] and in [18] was “inactive” in each case. Further, the Potency entry in assay [8], in [9], in assay [11], in [12], in [13] and in assay [14] was “inactive” in each case. The Potency result in assay [19], in [15] and in assay [16] was “inactive” in each case. The Potency in [2] was 68.6 µM (active).
Turning to `Oc1ccc(C2(c3ccc(O)cc3)c3ccccc3-c3ccccc32)cc1`, the Potency is 30.6 µM (active) in assay [1], 0.969 µM (active) in assay [2], 32.4 µM (active) in assay [6] and 45.8 µM (active) in [17]. The Potency entry in [3], in assay [4], in assay [5], in [8], in assay [9] and in assay [10] was “inactive” in each case. Besides, the Potency result in assay [11], in [14] and in [15] was “inactive” throughout.
Turning to `CCCC[N+](CCCC)(CCCC)CCCC`, the Potency entry in assay [1], in [2], in assay [3], in assay [4], in assay [5] and in assay [6] was “inactive” in each case. In addition, the Potency result in assay [7], in [17], in assay [8], in assay [9], in [10] and in assay [11] was “inactive” each time. Moreover, the Potency result in assay [13], in assay [14], in [15] and in [16] was “inactive” in each case.
For `C[N+](C)(C)CCOC(=O)C(O)(c1ccccc1)c1ccccc1`, the Potency entry in assay [1], in assay [2], in assay [3], in assay [4], in [5] and in assay [6] was “inactive” in each case. Moreover, the Potency entry in assay [7], in assay [17], in assay [8], in [9], in [12] and in assay [13] was “inactive” in each case. For the same molecule, the Potency entry in assay [14], in [19], in assay [15] and in [16] was “inactive” in each case.

Values taken from PubChem BioAssay (Tox21).
